Measured values taken from PubChem BioAssay (NCI).
Where “and” joins values, the source holds several entries; their conditions need not be identical. Identical values can stand only once. About 83,000 compounds went through this panel and 20% of them were active in at least one assay; those are over-represented in the sample as a whole.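 The endpoint reported here, percent growth, reads 100 for growth as untreated, 0 for no net growth and -100 for all cells dead.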 The source holds several records for some structures; these can differ, active in one and inactive in another. Calls of active or inactive are those of the source. How the source made its calls: active means growth percent below 10; inactive means the rest.

tested on: HL-60(TB) leukemia; experiment: NCI-60 one-dose screen, 48 h (100 = growth as untreated, 0 = no growth, -100 = all killed); conditions: 10 µM unless noted

Row | SMILES | growth
1 | O=C(O)CCCCSc1ncnc2nc[nH]c12 | 103% (inactive)
2 | CC(C)(C)NC(=O)C(OC(=O)C1CCc2cc(F)ccc2O1)c1ccccc1Cl (stereo not given) | 103% (inactive)
3 | Nc1ccc(S(=O)(=O)c2ccc(N)cc2)cc1 | 67.4% (inactive)
4 | CCOC(=O)C1=C(N)Oc2c(sc3c(CC)cccc23)C1c1ccc(F)cc1 (stereo not given) | 23.7% (inactive)
5 | O=C(Nc1ccc(Cl)cc1)Nc1ccc(Cl)c(C(F)(F)F)c1 | -60.8% (active)
6 | CNC(C)=O | 107% (inactive)
7 | c1cncc(CNc2ccccc2-c2nnc(Nc3ccc4c(c3)OCCO4)o2)c1 | 8.71% (active)
8 | COc1cc(C2CC(c3ccc(Nc4nc(NCCO)nc(N5CCOCC5)n4)cc3)=NN2c2cc(Cl)cc(Cl)c2)cc(OC)c1OC (stereo not given) | 44.9% (inactive)
9 | COC(=O)[C@H](NC(=O)C1(C)CCC[C@]2(C)[C@H]3C[C@H]4C(C(C)C)=C[C@]3(CC[C@@H]12)[C@@H]1C(=O)CCC(=O)[C@@H]14)C(C)C (stereo not given in full) | 103% (inactive)
10 | C=C1C(=O)O[C@H]2[C@H]1CC/C(COC(=O)c1cccnc1)=C\CC[C@@]1(C)O[C@@H]21 | 2.18% (active)
11 | CS(=O)(=O)c1cccc(-c2c(-c3cccc(OS(N)(=O)=O)c3)nc3sccn23)c1 | 102% (inactive)
12 | COc1nccc2cc3c(=O)n4c(cc5ccccc54)c(=O)n3c12 | 93.5% (inactive)
13 | Cn1cc(-c2cnc3ccc(NC(=O)Nc4ccc(F)c(Br)c4)cc3n2)cn1 | 13.5% (inactive)
14 | COc1ccc(/C=N\NC(=O)CN2CCN(c3cc4c(cc3F)c(=O)c(C(=O)N/N=C/c3ccc(OC)c(OC)c3)cn4C3CC3)CC2)cc1OC | 1.29% (active)
15 | O=C(N=Nc1c(O)[nH]c2ccc(F)cc12)c1cc2ccccc2[nH]1 | 79.3% (inactive)
16 | N#C/C(=N\Nc1ccc(Cl)cc1)C(=O)C1CC1 | 62.8% (inactive)
17 | COC(C(=O)[C@@H](O)[C@@H](C)O)[C@@H]1Cc2cc3cc(O[C@H]4C[C@@H](O[C@H]5C[C@@H](O)[C@H](O)C(C)O5)[C@H](O)C(C)O4)cc(O)c3c(O)c2C(=O)[C@H]1O[C@H]1C[C@@H](O[C@H]2C[C@@H](O[C@H]3C[C@@H](OC)[C@H](O)C(C)O3)[C@@H](O)C(C)O2)[C@H](O)C(C)O1 (stereo not given in full) | 81.5% (inactive)
18 | Cn1cc(-c2csc(-c3cn(CCNC(=O)OC(C)(C)C)c4ccccc34)n2)c2cccnc21 | 45.9% (inactive)
19 | O=C1/C(=C/c2ccc(-c3ccc(Br)cc3)o2)SC(=S)N1CCc1ccc(O)cc1 | 44.3% (inactive)
20 | CC(C)OC(=O)N1CCOCC1 | 116% (inactive)

Row | SMILES | growth
21 | O=S(=O)(NCCNc1cc(-c2cn(-c3ccccc3)nc2-c2cccc(O)c2)ccn1)c1ccc(Br)cc1 | 11.1% (inactive)
22 | CN(C)CCOC1(Cc2ccc(Cl)cc2Cl)CCC(C(C)(C)C)CC1 (stereo not given) | 43.9% (inactive) and 9.21% (active)
23 | N#CC1=C(/N=C/c2ccccc2)Oc2c(ccc3ccccc23)C1c1ccccc1 (stereo not given) | 0.269% (active)
24 | CCC1CCC(C)NC1 (stereo not given) | 99.4% (inactive)
25 | CCOC(=O)c1cc(C(=O)c2ccc(OC)c(OC)c2)n2ccncc12 | 92% (inactive)
26 | Cc1nc(NC(=O)NC2CCCCC2)sc1C(=O)NN | 172% (inactive)
27 | O=C(CN1C(=O)CCC1=O)Nc1ncc(Cc2ccc(F)cc2)s1 | 98.2% (inactive)
28 | CSc1nc2c(c(=O)[nH]1)N=C1c3ccccc3C(=O)C1C(c1ccccc1)N2 (stereo not given) | -34.8% (active)
29 | COc1cc(NCCCCN=C(N)N)c2ncccc2c1 | 103% (inactive)
30 | CC1Cc2ccccc2N1C(=O)c1ccc(C(=O)c2ccccc2)cc1 (stereo not given) | -11.1% (active)
31 | Nc1ccccc1SC(CC(=O)c1ccccc1)c1cccc([N+](=O)[O-])c1 (stereo not given) | 96.8% (inactive) and 88.5% (inactive)
32 | COc1ccc(/C=C2/SC(=Nc3c(C)nn(-c4ccccc4)c3N)NC2=O)cc1 | 16.6% (inactive)
33 | COc1ccc(Cl)cc1NC(=O)c1cc2c([nH]1)-c1nc(NC(=O)C(C)(C)C)sc1CC2 | 60.9% (inactive)
34 | c1cc[n+](C2c3ccccc3C([n+]3ccccc3)c3ccccc32)cc1 (stereo not given) | 88.3% (inactive)
35 | COc1cc(CN2CCC(N3CCCC3=O)c3ccccc32)cc(OC)c1OC (stereo not given) | 56.4% (inactive)
36 | O=C1NN(C(=O)c2ccc(Cl)cc2)C(c2ccccc2)=N/C1=C\c1ccc(F)cc1 | -3.45% (active)
37 | CCCCCCCCCCCCCCCCCC1=NCCN1CCO | 36.3% (inactive)
38 | COc1cc(-c2cc(=O)oc3cc(O)ccc23)c(OC)c2c1OCO2 | 103% (inactive)
39 | COc1cc2nc(Cl)nc(Nc3ccc(S(=O)(=O)Nc4nccs4)cc3)c2cc1OC | 102% (inactive)
40 | O=C(C[P+](c1ccccc1)(c1ccccc1)c1ccccc1)C[P+](c1ccccc1)(c1ccccc1)c1ccccc1 | -43.6% (active)
